Hit rate of the full screen: of about 360,000 compounds, about 16,000 (4.4%) were called active. Not shown: some 9% with an inconclusive outcome. For the sample, actives were picked, then their nearest neighbours and some compounds at random. A number with no mark means an inactive call. The call rests on the fitted dose curve; in most records, active means well fitted inhibition curve with a large enough effect; inconclusive means small, poorly fitted or top-dose-only effect; inactive means no such curve, though single readings can be large or run the other way.
Biological target: Bromodomain adjacent to zinc finger domain protein 2B (Homo sapiens) (UniProt Q9UIF8)
Assay: qHTS Assay for Inhibitors of BAZ2B; further: nearly all actives have a fitted effect of over 60% in size
Settings: AlphaScreen BAZ2B-H3K14Ac peptide displacement; series mostly up to 114 µM; activity change, negative = inhibition: at the top concentration
Source text: BAZ2B (bromodomain adjacent to zinc finger domain, 2B) belongs to a family of ubiquitously expressed bromodomain containing proteins, which biological function has not yet been elucidated. […] The interaction of BAZ2B with ISWI mediated by the BAZ1 motif has recently been described. […] The protocol is based on the AlphaScreen (PerkinElmer) displacement assay developed by NCGC [5], but uses the peptide ligand Biot-H3K14Ac, a high affinity binding partner for BAZ2B, in an AlphaScreen format. Although AlphaScreen has significant advantages with its utility in a variety of epigenetic target assays, the primary screening data provided in this deposition should be used with caution due to the prevalence of screening artifacts. The top compound concentration tested was 110uM in this assay, which increases number of actives and potential artifacts. An AlphaScreen counterscreen is highly recommended to be run against any putative actives to eliminate non-specific artifacts. Alternatively, one can use other AlphaScreen assays in PubChem to filter out promiscuous hits. Eberharter, A. et al. ACF1 improves the effectiveness of nucleosome mobilization by ISWI through PHD-histone contacts. The EMBO journal 23, 4029-4039. 2004. PMID: 15457208 [2] Jones, M.H. et al. A novel family of bromodomain genes. Genomics 63, 40-45. 2000. PMID: 10662543 [3] Yasgar, et al. Compound Management for Quantitative High-Throughput Screening. JALA. 2008 Apr;13(2):79-89. PMID: 18496600 [4] Inglese, et al. Quantitative high-throughput screening: a titration-based approach that efficiently identifies biological activities in large chemical libraries. Proc Natl Acad Sci. 1;103(31):11473-8. 2006. PMID: 16864780 [5] Quinn et al. A chemiluminescence-based method for identification of histone lysine methyltransferase inhibitors. Mol Biosyst 6(5): 782-8. 2010. PMID: 20567762 [6] Baell,Holloway. New substructure filters for removal of pan assay interference compounds (PAINS) from screening libraries and for their exclusion in bioassays. J Med Chem. 53(7):2719-40. 2010. PMID: 20131845 NIH Molecular Libraries Probe Production Network [MLPCN] NIH Chemical Genomics Center [NCGC] Structural Genomics Consortium (SGC) NIH Grant: 5U54 MH084681-02
To each well of a 1,536w plate, 2ul of BAZ2B protein (final 50nM) and 1ul biotinylated histone peptide acetylated at Lys14 [b-H3(5-23)K14Ac] (final 50nM) were added in 1x PBS buffer, pH 7.4, containing 0.01% Tween-20, using a nanoliter dispenser. Formation of a protein-peptide complex proceeded at room temperature for 30 min. A Kalypsys pin-tool was employed to transfer 23 nL of library compound solution in DMSO to each well. Following a 30 min incubation of the protein-peptide complex with compounds at room temperature, a mixture of 40 ug/mL each streptavidin-coated donor and nickel chelate acceptor AlphaScreen beads (final 10 ug/mL) were added in a 1ul dispense for a final volume of 4ul. A brief centrifugation followed (1000rpm, 1 min) and were then incubated protected from the light for 20 min at room temperature. Plates were read on an EnVision multilabel plate reader using the 1,536 plate HTS AlphaScreen aperture (excitation time 80 ms, measurement time 240 ms).
On the % scale 0 is the no-effect control and ±100 the full control effect; potency means the concentration at half of the fitted maximal effect.

Bromodomain adjacent to zinc finger domain protein 2B (Homo sapiens), sequence (Q9UIF8 whole entry, looked up, the tested form may be a part): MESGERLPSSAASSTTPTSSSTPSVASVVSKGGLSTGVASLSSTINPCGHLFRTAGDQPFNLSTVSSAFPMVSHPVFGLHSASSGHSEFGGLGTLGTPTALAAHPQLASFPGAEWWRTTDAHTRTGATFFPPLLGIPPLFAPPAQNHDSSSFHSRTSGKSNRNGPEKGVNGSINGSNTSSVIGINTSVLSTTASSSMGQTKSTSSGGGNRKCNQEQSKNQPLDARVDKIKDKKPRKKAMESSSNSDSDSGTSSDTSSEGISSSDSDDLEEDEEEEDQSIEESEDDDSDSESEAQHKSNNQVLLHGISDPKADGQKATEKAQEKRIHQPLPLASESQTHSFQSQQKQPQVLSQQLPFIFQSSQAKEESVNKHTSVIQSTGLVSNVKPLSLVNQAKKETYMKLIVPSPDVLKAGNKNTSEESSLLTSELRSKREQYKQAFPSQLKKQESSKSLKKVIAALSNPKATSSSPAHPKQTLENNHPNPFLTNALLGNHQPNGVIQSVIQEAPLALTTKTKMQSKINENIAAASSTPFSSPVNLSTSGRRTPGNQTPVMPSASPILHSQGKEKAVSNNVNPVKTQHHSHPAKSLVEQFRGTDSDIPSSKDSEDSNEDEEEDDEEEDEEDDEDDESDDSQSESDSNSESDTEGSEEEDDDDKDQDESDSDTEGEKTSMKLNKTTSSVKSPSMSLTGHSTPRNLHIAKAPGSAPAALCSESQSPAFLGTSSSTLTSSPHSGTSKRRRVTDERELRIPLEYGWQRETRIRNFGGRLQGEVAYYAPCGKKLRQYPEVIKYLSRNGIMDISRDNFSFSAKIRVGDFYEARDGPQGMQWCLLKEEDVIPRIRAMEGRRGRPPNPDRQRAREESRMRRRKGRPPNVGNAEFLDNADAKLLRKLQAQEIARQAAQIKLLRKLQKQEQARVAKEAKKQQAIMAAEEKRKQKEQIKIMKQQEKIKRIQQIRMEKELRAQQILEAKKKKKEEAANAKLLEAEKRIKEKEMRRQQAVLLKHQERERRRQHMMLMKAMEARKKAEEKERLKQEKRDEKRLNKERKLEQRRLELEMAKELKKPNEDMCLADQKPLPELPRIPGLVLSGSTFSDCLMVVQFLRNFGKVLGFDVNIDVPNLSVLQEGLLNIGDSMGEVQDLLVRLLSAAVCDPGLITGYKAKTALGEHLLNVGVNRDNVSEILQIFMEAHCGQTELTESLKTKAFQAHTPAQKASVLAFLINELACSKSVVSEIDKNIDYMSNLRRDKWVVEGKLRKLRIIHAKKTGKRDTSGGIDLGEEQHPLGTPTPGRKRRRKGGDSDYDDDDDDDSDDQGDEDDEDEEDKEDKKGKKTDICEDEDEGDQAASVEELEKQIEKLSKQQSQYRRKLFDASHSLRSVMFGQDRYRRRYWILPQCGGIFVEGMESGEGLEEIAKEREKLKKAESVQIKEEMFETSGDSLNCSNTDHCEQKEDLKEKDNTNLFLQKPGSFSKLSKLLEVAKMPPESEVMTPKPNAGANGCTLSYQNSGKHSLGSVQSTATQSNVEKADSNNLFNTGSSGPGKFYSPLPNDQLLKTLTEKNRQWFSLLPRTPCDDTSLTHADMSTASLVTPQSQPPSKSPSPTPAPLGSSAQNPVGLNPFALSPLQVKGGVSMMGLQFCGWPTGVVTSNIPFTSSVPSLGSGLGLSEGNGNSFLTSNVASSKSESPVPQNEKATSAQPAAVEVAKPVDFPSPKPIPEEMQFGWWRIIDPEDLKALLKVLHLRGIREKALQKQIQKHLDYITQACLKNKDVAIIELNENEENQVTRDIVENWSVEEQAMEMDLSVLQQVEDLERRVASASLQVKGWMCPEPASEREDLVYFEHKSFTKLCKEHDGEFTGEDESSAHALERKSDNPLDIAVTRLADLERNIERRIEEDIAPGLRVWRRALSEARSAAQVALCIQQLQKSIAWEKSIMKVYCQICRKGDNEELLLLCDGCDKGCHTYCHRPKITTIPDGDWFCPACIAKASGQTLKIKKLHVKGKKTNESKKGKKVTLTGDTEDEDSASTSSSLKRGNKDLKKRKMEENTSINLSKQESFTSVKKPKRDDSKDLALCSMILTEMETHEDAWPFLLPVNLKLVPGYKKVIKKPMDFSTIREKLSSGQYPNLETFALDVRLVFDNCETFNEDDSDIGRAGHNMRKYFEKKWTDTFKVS

SMILES | activity change, negative = inhibition | Potency
Cc1ccccc1CSc1nnc(-c2cccnc2)n1N | 1.75% | –
CC(C)Oc1ccc(NC(=O)c2cc3ccccc3o2)cc1 | -17.6% | –
Cc1cccc(NC(=O)c2ccc(F)c(S(=O)(=O)N(C)C3CCCCC3)c2)c1 | 0.102% | –
O=C(Nc1ccccc1-c1ccccc1)c1ccccc1[N+](=O)[O-] | -5.53% | –
CN(C)c1ccc(Nc2c3c4c(cccc4n(C)c2=O)C(=O)c2ccccc2-3)cc1 | – | 1.58 µM (active)
Cc1ccc(NC(=O)Cn2c(=O)n(-c3ccccc3)c(=O)c3c4c(sc32)CCCC4)cc1 | -2.88% | –
O=C(NCc1ccc2c(c1)CCN2C(=O)c1ccccc1)Nc1cc(F)ccc1F | -2.67% | –
Cc1cc(/C=C2/NC(=O)NC2=O)c(C)n1-c1cccnc1 | -9.46% | –
CCOc1ccc(CNC(=O)c2ccc(CS(=O)c3ccccc3)o2)cc1 (stereo not drawn) | -17.4% | –
Cc1cccc(NC(=S)NCCN(C2CCCCC2)C2CCCC2)c1 | -24.5% | –
COc1ccccc1NC(=O)CSC1=Nc2ccccc2C2=NC(CC(=O)NCc3cccs3)C(=O)N12 (stereo not drawn) | -0.849% | –
COc1ccc(CNC(=O)Cc2ccc(-c3ccccc3)cc2)cc1OC | -25% | –
COc1cc(OC)c(NC(=O)c2cnc(N3CCCC3)nc2C)cc1Cl | -6.13% | –
CCC(=O)Nc1nc(C)c(C(=O)Nc2cccc(Cl)c2)s1 | -34.4% | –
CN1CCN(CC(=O)Nc2cccc([N+](=O)[O-])c2)CC1 | 6.3% | –
COc1ccc(Cl)cc1NC(=O)CSc1nc(-c2cccs2)cc(C(F)(F)F)n1 | 4.09% | –
Cc1cccc(C2C3=C(CCCC3=O)N=C3c4ccccc4C(=O)C32)c1 (stereo not drawn) | -38.9% | –
Clc1ccc(Nc2nc(-c3cccs3)cs2)nc1 | -33.2% | –
Cc1nn(-c2nc(-c3ccccc3)cc(C(F)(F)F)n2)c(C)c1Cl | 47% | –
CCCCN1C(=O)c2[nH]nc(-c3ccccc3O)c2C1c1cccc(OCc2ccccc2)c1 (stereo not drawn) | -26.7% | –
CC(C)(C)OC(=O)N1CCC(c2c(C(=O)N3CCN(c4cccc(Cl)c4)CC3)cnn2-c2cccc(Cl)c2)CC1 | 2.35% [at 57.1 µM] | –
COc1ccc(CCNC(=O)c2cnc3sc(N4CCCCCC4)nn3c2=O)cc1OC | -16.6% | –
O=c1[nH]c(NCCO)nnc1Cc1ccc(Cl)cc1 | -11.6% | –

SMILES | activity change, negative = inhibition | Potency
CCC(=O)N1c2ccccc2CC1C(=O)N1CCN(c2ccccc2)CC1 (stereo not drawn) | -1.22% | –
O=C(c1ccc(Br)cc1)N(Cc1cccs1)c1ccc(F)cc1 | -3.77% | –
Cc1ccccc1Nc1nc(N)nc(CN2CCN(c3ccccn3)CC2)n1 | – | 50.1 µM (active)
CCOC(=O)CCCNC(=O)COC(=O)/C=C/c1ccc2c(c1)OCO2 | -8.04% | –
COc1ccc(-c2c3c(=O)n(C)c(=O)n(C)c3c3c(C)nc4ccccc4n23)cc1 | 4.79% | –
Cc1cc(C)nc(N/N=C/c2c(CO)cnc(C)c2O)n1 | – | 79.4 µM (active)
c1ccc2sc(NN=C3CCCC3)nc2c1 | 1.97% | –
COCCN(Cc1ccco1)C(=O)Cn1ncc2c([nH]c3ccccc32)c1=O | -17.6% | –
Cc1ccc2nc(CN3CCN(S(=O)(=O)c4ccc(C)c(C)c4)CC3)oc2c1 | -10.3% | –
CN(C)CCCn1c(SCc2ccc(Cl)cc2)nnc1-c1ccncc1 | – | 56.2 µM (active)
COc1ccc(-c2nc3sc(CCNC(=O)C(C)(C)C)c(C)n3n2)cc1 | -0.378% | –
Cc1ccc(-c2nn3c(=O)cc(CN4CCN(C(=O)Nc5cccc(C(F)(F)F)c5)CC4)nc3s2)cc1 | -22.9% | –
CCCCNC(=O)c1ccc2c(c1)NC(=O)C(C(C)C)N2 (stereo not drawn) | -2.58% | –
CCCn1ccc2c(OCC(=O)NCc3ccc(F)cc3)cccc2c1=O | 2.51% | –
COc1ccccc1CNCc1cccs1 | 2.33% | –
CCOC(=O)c1ccc(NC(=O)c2c(NCc3cccs3)sc3c2CCCC3)cc1 | – | 28.2 µM (active)
CCN(CC)CCC(c1cc(OC)c(OC)c(OC)c1)c1c(OC)cc(OC)c2c(-c3ccccc3)cc(=O)oc12 (stereo not drawn) | -14.6% | –
Oc1ccc(Br)cc1/C=N/Nc1ccccn1 | – | 31.6 µM (active)
COc1cc2c(cc1O)[C@H](Cc1ccc(Oc3cc(C[C@@H]4NCCc5cc(OC)c(O)cc54)ccc3O)cc1)NCC2 | – | 39.8 µM (active)
CC(C)(C)OC(=O)NNc1c2ccccc2nc2ccccc12 | -38.3% | –
Cc1ccc2nc(COc3cccc(NC(=O)c4ccccc4Cl)c3)cc(=O)n2c1 | 6.72% | –
O=C(Nc1ccccc1)/C(=C\c1ccco1)NC(=O)c1ccco1 | -17.7% | –
O=C(NCCNc1ccccc1[N+](=O)[O-])c1ccccc1F | 8.95% [at 0.457 µM] | –

SMILES | activity change, negative = inhibition | Potency
CCN1CCN(c2ncnc3c2cnn3-c2ccc(C)c(C)c2)CC1 | -2.62% | –
Cc1nn(C(C)C(=O)NCCc2ccccc2)c(=O)c2c1sc1ccccc12 (stereo not drawn) | -8.46% | –
COc1ccc(/C=C2\SC(=O)N(CCC(=O)NCCCn3ccnc3)C2=O)cc1 | -34.5% | –
CCOC(=O)/C(C#N)=C/c1ccc(N2CCN(Cc3ccccc3)CC2)cc1 | 32.5% | –
NC(=O)C1CCN(C(=O)c2cccc(NC(=O)c3nsc4ccccc34)c2)CC1 | 4.68% | –
Cc1cccc(Cn2cnc3c(N)c(C)c(C)cc32)c1 | – | 56.2 µM (active)
CCOc1ccc(NC(=O)c2c(NC(=O)Cc3ccccc3)sc3c2CCC(C)C3)cc1 (stereo not drawn) | -21.1% | –
Cc1ccc2oc3c(c(=O)c2c1)C(c1ccc([N+](=O)[O-])cc1)N(CCCN1CCOCC1)C3=O (stereo not drawn) | -0.558% | –
Cc1cccc(NC(=O)CSc2nc3c([nH]c4ccccc43)c(=O)n2-c2cc(C)cc(C)c2)c1 | 3.67% | –
O=[N+]([O-])c1ccc(N/N=C2/CCCCC2c2ccccn2)c([N+](=O)[O-])c1 (stereo not drawn) | – | 31.6 µM (active)
COc1cc2c(cc1OC)C(c1ccccc1Br)NC(=O)C2 (stereo not drawn) | -6.18% | –
CC(=O)Nc1cccc(/C(C)=N/NC(=O)c2c(-c3ccccc3Cl)noc2C)c1 | 5.83% | –
COc1cc(C(=O)NC(=S)NCc2ccco2)cc(OC)c1OC | -25% | –
COc1cccc(Cn2c(SCc3ccc(C(=O)N4CCC(C)CC4)cc3)nc3ccncc32)c1 | – | 22.4 µM (active)
O=[N+]([O-])c1ccc(F)cc1Oc1nc(-c2cccnc2)nc2ccccc12 | -16.4% | –
Cc1cc2c(cc1C)N(C(=O)CN1C(=O)c3ccccc3C1=O)C(C)(C)c1ssc(=S)c1-2 | – | 8.91 µM (active)
Cc1c(Br)c([N+](=O)[O-])nn1C(C)C(=O)Nc1nccs1 (stereo not drawn) | – | 79.4 µM (active)
COc1cccc(NC(=O)NCCN2CCCCC2)c1 | 7.24% | –
COc1ccc(N2CCN(S(=O)(=O)CCNC(=O)C(c3ccccc3)c3ccccc3)CC2)cc1 | 1.98% | –
CC(C)c1c(O)nc(SCCOc2ccc(Cl)cc2)[nH]c1=O | -22.7% | –
Cc1ccccc1CSc1nnc(-c2ccccn2)n1N | – | 28.2 µM (active)
COc1ccccc1N1CCN(Cc2ccc(OC)c3ccccc23)CC1 | – | 28.2 µM (active)

From PubChem BioAssay AID504333 (National Center for Advancing Translational Sciences (NCATS), 2011)
